# A selection: hits, their analogues and other compounds. The true share with any hit is near 3.1%.
# Calb FLC – affects C. albicans growth with fluconazole; C. albicans CaCi-2 (fluconazole-resistant clinical isolate) + fluconazole, Alamar Blue growth, 48 h; growth inhibition, % (no concentration beside the values); actives 0.57% (n = 300,000);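 active means growth inhibition above about 58% in most replicates, limit read from the data, passing the limit was not always enough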;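 further: all wells also contain fluconazole at 8 µg/ml as a sub-toxic cotreatment; 0% = median of DMSO wells and 100% = median of geldanamycin control wells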
# SUMO Mot1 rescue – inhibitors of SUMOylation pathway: yeast Mot1-301 growth rescue. growth rescue, % at 18.8 µM. S. cerevisiae Mot1-301 growth rescue, ATP luminescence, 38.5C; percent above DMSO median, 100 means doubled. AID 2716. actives 1% (n = 320,000);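 active means every valid replicate shows activation above 250% relative to neutral control wells; inactive means the rest, any valid replicate at or below 250%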;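 further: OY570 slx delta 5 strain wells were the positive control but not used for scaling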
# ATG4B inh – blocks human ATG4B protease cleavage of LC3 substrate. Q9Y4P1. ATG4B cleavage of LC3-PLA2, NBD-HPC fluorescence, 1 h. inhibition, % at 8.33 µM. actives 0.51% (n = 340,000). AID 504462; in the data active means inhibition above about 40%
# Target sequence (Q9Y4P1 whole entry, looked up): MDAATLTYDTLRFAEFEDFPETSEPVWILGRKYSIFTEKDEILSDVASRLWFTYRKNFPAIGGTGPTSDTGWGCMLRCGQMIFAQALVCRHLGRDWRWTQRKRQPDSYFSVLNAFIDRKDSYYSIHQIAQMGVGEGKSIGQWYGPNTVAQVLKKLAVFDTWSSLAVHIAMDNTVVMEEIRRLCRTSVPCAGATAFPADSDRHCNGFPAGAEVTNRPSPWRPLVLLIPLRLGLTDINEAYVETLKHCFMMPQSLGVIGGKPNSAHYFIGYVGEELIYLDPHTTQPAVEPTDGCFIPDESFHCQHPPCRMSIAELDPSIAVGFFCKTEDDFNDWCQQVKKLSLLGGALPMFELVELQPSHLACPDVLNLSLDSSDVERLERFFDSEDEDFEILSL
# FAS-TE inh – blocks the thioesterase domain of human fatty acid synthase | P49327 | recombinant FAS-TE, OMFH fluorogenic substrate, fluorescence endpoint | inhibition, % at 15 µM | actives 0.67% (n = 360,000);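 active means compounds whose normalised, plate-corrected inhibition of enzyme fluorescence in the single-dose primary screen is 50% or more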;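 further: 0% = DMSO with enzyme and 100% = substrate without enzyme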
# NadD inh – inhibitors of Staphylococcus aureus NadD; AID 602399; inhibition, % at 20 µM; purified NadD enzyme, colorimetric absorbance read-out; actives 0.78% (n = 360,000); in the data active means inhibition above about 26%
# ATG4B confirm – ATG4B (human) inhibition, single-dose confirmed | ATG4B protease fluorescent substrate cleavage assay | shares compounds with ATG4B inh | actives 92% (n = 320) | inhibition, % at 8.33 µM; in the data active means inhibition above about 39%
# PLA2 ctr – inhibits human PLA2, flagging false ATG4B inhibitors; AID 588402; inhibition, % at 8.33 µM; shares compounds with ATG4B inh; purified PLA2, NBD-C6-HPC fluorescence, 45 min; actives 66% (n = 1,600); in the data active means inhibition above about 50%
# Target sequence (P04054 whole entry, looked up): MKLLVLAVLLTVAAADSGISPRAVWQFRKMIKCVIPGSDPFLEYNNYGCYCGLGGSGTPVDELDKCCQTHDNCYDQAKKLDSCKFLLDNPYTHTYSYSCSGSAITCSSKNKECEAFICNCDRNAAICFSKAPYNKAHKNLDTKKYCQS
# An asterisk follows results filed as active; ? = inconclusive; nt = no result given; ! = not confirmed by another sample.
SMILES,Calb FLC,SUMO Mot1 rescue,ATG4B inh,FAS-TE inh,NadD inh,PLA2 ctr,others
Clc1ccc(OCc2nnc(SCc3nc4ccccc4[nH]3)n2Cc2ccco2)cc1,-9,11,-7,6,26,nt,
Cc1nc(NC(=O)c2ccccc2)sc1-c1csc(NCc2ccco2)n1,12,nt,41*,4,47*,67*,
Cc1cc(=O)oc2cc(OCC(=O)Nc3cccc(S(=O)(=O)N(C)C)c3)ccc12,33,-2,40*,-6,-2,-1,
CCCCN1C(=O)C2Cc3c([nH]c4ccccc34)CN2C1=S (stereo not given),-19,-10,45*,-27,1,80*,
O=C1c2ccccc2N2C(=O)c3ccccc3[C@H]2N1c1ccccc1,-4,1,55*,1,-2,61*,
CC1(C(=O)Nc2ccc3ccccc3c2)CCC(=O)N1CCc1c[nH]c2ccccc12 (stereo not given),nt,nt,nt,15,-12,nt,
Cc1cc(N/N=C/c2ccccc2F)nc(NCc2ccccc2)n1,40,19,59*,2,-4,79*,
COc1ccc(-c2nnc(Nc3ccc(CC(N)=O)cc3)c3ccccc23)cc1,-2,-4,93*,-4,9,92*,
Cn1cccc1C(=O)NC(=O)COC(=O)c1cc(S(=O)(=O)N2CCCCC2)ccc1Cl,5,80,51*,9,6,52*,
CC(=O)Nc1ccc(Nc2nc(C)c([N+](=O)[O-])c(Nc3ccc(NC(C)=O)cc3)n2)cc1,23,9,-4,-4,0,nt,
CC(C)c1ccc(NC2CCCN(C(=O)CCN3CCCCC3=O)C2)cc1 (stereo not given),2,-19,7,-3,2,nt,
CCOC(=O)N/N=C/c1cn(CCCOc2ccc(C)cc2)c2ccccc12,0,-6,41*,4,-3,29,
Cc1ccc(-n2cc(CN3CCC(O)(c4ccccn4)CC3)c(-c3ccc(F)cc3)n2)cc1,1,-9,61*,7,-6,52*,
C=CCN1C(c2ccccc2)=CS/C1=C(\C#N)c1nnc2n1CCCCC2,-2,1,8,-8,2,nt,
O=C(Nc1ccccc1-c1ccccc1)c1ccc(Cl)c([N+](=O)[O-])c1,7,-10,41*,29,-1,36,
Cc1nc(N2CCN(C(=O)c3ccco3)CC2)c2c3c(sc2n1)CCCC3,17,-2,68*,13,1,67*,
CCOc1ccc(S(=O)(=O)N2CCN(C(=O)c3cc(C4CC4)nn3-c3ccccc3)CC2)cc1,nt,nt,-1,37,1,nt,
CC1=NN(c2ccc(C(=O)O)cc2)C(=O)/C1=C\c1ccc(OC(=O)c2cccs2)cc1,-19,-13,85*,0,11,70*,
COc1ccc(CNC(=O)c2cn(Cc3ccccc3OC)c(=O)s2)cc1,nt,nt,nt,2,-1,nt,
CCCOC(=O)C[N+](C)(C)CCOC1CC2CCC1(C)C2(C)C (stereo not given),-8,99,-2,-4,-3,nt,
Cc1ccccc1CSc1nnnn1-c1ccc(C(N)=O)cc1,8,212,58*,-2,-14,54*,
CC1(C(=O)Nc2cccnc2)Cc2c(-c3ccc4c(c3)OCO4)ccnc2O1 (stereo not given),nt,nt,nt,-8,0,nt,
CNC(=O)CSc1nc2nn(-c3ccccc3)c(=O)c-2c2n1CCCCC2,5,5,3,-2,-2,nt,
CCNC(=S)N1CCN(c2nc(CC)nc3sc4c(c23)CCCC4)CC1,2,21,73*,24,-2,83*,
Cc1ccc(OCC(=O)NCCNC(=O)COc2ccc(C)cc2)cc1,-1,123,-2,-4,0,nt,
SMILES,Calb FLC,SUMO Mot1 rescue,ATG4B inh,FAS-TE inh,NadD inh,PLA2 ctr,others
CCC(C)(C)C1CCc2c(sc(NC(=O)c3ccccc3C(=O)O)c2C#N)C1 (stereo not given),34,200,71*,20,10,87*,
CC(/C=C1\SC(=S)N(NS(=O)(=O)c2ccccc2)C1=O)=C\c1ccccc1,-10,10,49*,23,18,47,ATG4B confirm=59*
Cc1ccc(N(C)S(=O)(=O)c2c(C)noc2/C=C/N(C)C)cc1,-7,9,4,11,-1,nt,
COc1ccc(OC)c(S(=O)(=O)n2ccc(C)n2)c1,0,4,1,-6,-2,nt,
COc1ccc(Cn2cc(CN3CC(N4CCN(C5CCN(C)CC5)CC4)CS3(=O)=O)nn2)cc1 (stereo not given),nt,nt,nt,-15,4,nt,
Nc1ncc(Br)cc1S(=O)(=O)Nc1cc(C(F)(F)F)cc(C(F)(F)F)c1,?,14,57*,30,-3,47,ATG4B confirm=56*
Brc1ccc(-c2csc(N3CCc4ccccc4C3)n2)cc1,-1,15,5,11,20,nt,
CCn1cc([N+](=O)[O-])c(C(=O)N2N=C(c3ccc(Cl)c(Cl)c3)CC2c2ccccc2O)n1 (stereo not given),35,9,0,30,13,nt,
O=C(NCc1ccc(F)cc1)Nc1ccc(Cl)cc1,7,-18,46*,3,-9,54*,
O=c1[nH]c(CN2CCN(c3ccccc3O)CC2)nc2scc(-c3ccccc3Cl)c12,4,43,-8,12,12,nt,
Cc1cc(N/N=C/c2ccccc2)nc(NCc2ccccc2)n1,28,-8,69*,5,2,76*,
COc1ccc2nc(SC(C)C(=O)NC3CCCCC3)[nH]c2c1 (stereo not given),nt,nt,-3,0,4,nt,
O=C(CCCOc1ccc(Cl)cc1Cl)N1CCc2ccccc2C1,-1,39,50*,27,-2,51*,
COc1cc(-c2nnc(SCc3c(F)cccc3Cl)o2)cc(OC)c1OC,17,7,42*,24,-13,57*,
Cc1ccccc1COc1cccn2c(N(C)C(=O)CCC3CCCC3)c(C)nc12,nt,nt,nt,20,12,nt,
Cc1c(Cl)c([N+](=O)[O-])nn1Cc1ccc(C(=O)N/N=C\c2cccc(Br)c2)o1,24,-19,58*,33,21,68*,
FC(F)Sc1ccc(NC(=S)NCc2ccccc2)cc1,-13,25,44*,40,-2,60*,
CC(/C=C1\SC(=S)N(NS(=O)(=O)c2ccc(C)cc2)C1=O)=C\c1ccccc1,39,-7,62*,35,16,72*,
CC(C)c1ccc(NC2CCCN(C(=O)c3n[nH]c4c3CCC4)C2)cc1 (stereo not given),-24,-5,55*,0,1,43,ATG4B confirm=60*
Cc1c(Cl)cccc1NC(=S)NCc1ccccc1Cl,-24,-2,79*,10,-8,83*,
